# In the library only some 9.3% were active in any assay of this set; here they are far more common.
# Rab9 prom act: qHTS Assay for Rab9 Promoter Activators; Huh7 Rab9 promoter-luciferase reporter, luminescence, 24 h; Potency, µM (top dose mostly 9.22 µM), without a hit: top-dose activation, negative = inhibition, most hits filed as activators; actives 2.8% (n = 320,000); AID 485297, 2010; further: % of control where 0% means no effect; nearly all actives have a fitted effect of over 60% in size
#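 Cell-based reporter: Huh7 stable for Rab9 promoter-driven luciferase, plated in reduced-serum medium with 10% FBS at 1500 cells/well, compound-treated 24 h at 37 °C, luminescence read after 10 min reagent.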
# NPC1 prom act: qHTS Assay for NPC1 Promoter Activators; Huh7 NPC1 promoter luciferase reporter, 24 h; Potency, µM (highest dose often 9.22 µM), for inactives: top-dose activation, usual class: activators; actives 2.4% (n = 320,000); AID 485313, 2010; further: % of control where 0% means no effect; nearly all actives have a fitted effect of over 60% in size
#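 Quantitative HTS used a cell-based reporter: Huh7 cells stably bearing the NPC1 promoter upstream of luciferase were treated with compounds for 24 h, and promoter activation was read as luminescence.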
# FLuc modulator: qHTS profiling assay for firefly luciferase inhibitor/activator using purifed enzyme and Km concentrations of substrates (counterscreen for miR-21 project); Luciferin 4-monooxygenase (Photinus pyralis), P08659; purified FLuc, Km substrates, luminescence inhibition; Potency, µM (titrated, usually from 57.5 µM), without a hit: top-dose activity change, negative = inhibition, most hits filed as inhibitors; actives 6.9% (n = 360,000); AID 588342, 2011;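 further: plate controls were vehicle for no effect and reference inhibitor for full effect; nearly all actives have a fitted effect of over 55% in size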
# Target sequence (P08659 whole entry, looked up): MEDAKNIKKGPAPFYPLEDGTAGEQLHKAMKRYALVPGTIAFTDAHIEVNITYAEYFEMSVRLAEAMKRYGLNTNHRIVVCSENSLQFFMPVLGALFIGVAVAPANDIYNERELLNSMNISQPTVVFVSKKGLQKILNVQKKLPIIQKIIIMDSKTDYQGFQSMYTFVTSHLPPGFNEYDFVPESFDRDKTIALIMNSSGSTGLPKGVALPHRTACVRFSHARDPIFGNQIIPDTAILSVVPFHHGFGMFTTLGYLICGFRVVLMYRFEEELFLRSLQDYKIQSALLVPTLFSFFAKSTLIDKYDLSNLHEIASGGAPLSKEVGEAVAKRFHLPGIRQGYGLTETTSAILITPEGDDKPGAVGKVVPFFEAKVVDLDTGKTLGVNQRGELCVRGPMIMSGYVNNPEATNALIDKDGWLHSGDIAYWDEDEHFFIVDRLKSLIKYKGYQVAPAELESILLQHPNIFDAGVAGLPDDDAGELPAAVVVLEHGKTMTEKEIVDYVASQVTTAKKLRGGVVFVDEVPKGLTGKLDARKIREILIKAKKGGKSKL
#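 Purified P. pyralis luciferase, 10 nM final, with Km-level 10 uM D-luciferin and 10 uM ATP in 50 mM Tris acetate pH 7.5, 10 mM Mg acetate, 0.01% Tween-20, 0.05% BSA; 6-point qHTS titration about 60 µM downward; luminescence read.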
# ELG1 genotoxic: qHTS screen for small molecules that induce genotoxicity in human embryonic kidney (HEK293T) cells expressing luciferase-tagged ELG1 | Potency, µM (series often up to 46 µM), for inactives: top-dose activity change, positive = activation, hits mostly activators | AID 504466, 2011 | HEK293T ELG1-luciferase reporter, luminescence, 16 h | actives 1.3% (n = 330,000); further: % of control where 0% means no effect; nearly all actives have a fitted effect of over 60% in size
#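 Quantitative HTS format in 1536-well plates. HEK293T ELG1-luciferase reporter cells receive test compound and are incubated 16 hr at 37 °C, 5% CO2; ONE-Glo added, 30 min room temperature, then luminescence read.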
# ELG1 DNA repair: qHTS screen for small molecules that inhibit ELG1-dependent DNA repair in human embryonic kidney (HEK293T) cells expressing luciferase-tagged ELG1. Potency, µM (titrated, usually from 46.1 µM), for the others: top-dose activity change, negative = inhibition, usual class: inhibitors. actives 2.3% (n = 330,000). HEK293T ELG1-luciferase reporter, luminescence, 16 h; DNA damage induced by 5-fluorouridine. AID 504467, 2011; further: on the % scale 0 is the no-effect control and ±100 the full control effect; nearly all actives have a fitted effect of over 55% in size
#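 Quantitative HTS, concentration-response format. 2,000 cells/well co-treated with 5-fluorouridine and compound, 16 hr in 5% CO2 at 37 °C; ONE-Glo luminescence read after 30 min.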
# SMN2 splice enh: qHTS Assay for Enhancers of SMN2 Splice Variant Expression; HEK293 SMN2-luciferase splicing reporter, luminescence, 30-36 h; actives 2.8% (n = 210,000); Potency, µM (titrated, usually from 46.1 µM), inactives show at the top dose activity change, positive = activation, actives largely listed as activators; further: % of control where 0% means no effect; nearly all actives have a fitted effect of over 55% in size
#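 HEK293 cells carry an SMN2 minigene-luciferase reporter in which exon 7 inclusion puts luciferase in frame. Cells were seeded at 2000 cells/well, attached for 10-12 hours, then exposed to compounds for 30-36 hours at 37C before ONE-Glo luminescence.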
# Numbers without * were called inactive; ? = inconclusive; / = no result given; [ ] = dose if it differs, or a comment. The call rests on the fitted dose curve; in most records, active means well fitted curve in the direction sought with a large enough effect; inconclusive means small, poorly fitted or top-dose-only effect, or another doubt; inactive means no such curve, though single readings can be large; an effect the other way counts as inactive or inconclusive. Potency means the concentration at half of the fitted maximal effect.
SMILES,Rab9 prom act,NPC1 prom act,FLuc modulator,ELG1 genotoxic,ELG1 DNA repair,SMN2 splice enh
O=C(Nc1nnc(-c2ccco2)s1)C1CCCCC1,3.16µM*,3.55µM*,?,9.5%,?,-9.2%
O=C(Cc1cccs1)N/N=C/c1ccccc1,23.4%,4.6%,?,12.4%,?,/
CSC(=NC#N)N1CCN(c2cccc(Cl)c2)CC1,3.1%,-1.4%,-10.7%,-2.2%,22.4%,1.6%
CSc1nc(N)nc2c1ncn2CC(=O)NCc1ccccc1,/,/,/,-4.0%,-11.8%,/
Cc1c(F)cccc1NS(=O)(=O)c1cccs1,/,/,-18.2%,/,/,/
O=C(NC(=S)Nc1ccc(Br)cc1)C1CCC1,17.0%,22.8%,19µM*,?,?,/
Cc1ccccc1C(=O)N/N=C/c1ccccn1,3.98µM*,3.16µM*,8.49µM*,25.9µM*,?,11.2µM*
Cc1cc(C(=O)COC(=O)c2ccc3c(c2)OCO3)c(C)n1CC1CCCO1 (configuration not stated),1.26µM*,1.58µM*,2.13µM*,?,?,18.4%
CC(C)CCNC(=O)CCCOc1cc(=O)n(C)c2ccccc12,-1.3%,-8.4%,4.6%,?,?,12.6µM*
Cc1cccc(NC(=S)NNC(=O)c2nn(C)cc2Cl)c1,-7.3%,-4.2%,?,1.7%,?,13.9%
COc1cccc(NC(=O)c2ccccc2C(F)(F)F)c1,3.9%,-5.5%,-0.4%,-0.6%,?,10.3%
CCN(CC)c1ccc(NC(=O)c2sc3nc(-c4ccccc4)cn3c2C)cc1,/,/,-10.9%,/,/,/
CCc1ccc(NC(=S)NCc2ccccc2)cc1,?,27.2%,?,11.2%,?,11.2µM*
COc1ccccc1NC(=O)c1ncn(-c2ccccc2)n1,/,/,?,/,/,11.2µM*
Cc1cc(C)c(OCC(=O)Nc2cccc(O)c2)cc1C,?,10.2%,1.51µM*,5.17µM*,?,11.5%
COc1cc(C(=O)N(CCCN(C)C)c2nc3c(OC)cccc3s2)cc(OC)c1OC,/,/,-2.6%,/,/,/
COc1ccc2c(c1)/C(=N/OC(=O)c1cccs1)CCC2,-1.3%,-0.4%,26.9µM*,13.5%,?,-27.5%
CCN(CCO)C(=O)c1ccc2nc(Cc3cccc(Cl)c3)oc2c1,16.6%,1.7%,-17.8%,7.0%,4.6%,/
Cc1ccccc1C(=O)N/N=C/c1ccncc1,10.7%,12.8%,?,6.9%,7.6%,-0.9%
O=C(COc1cccc(Br)c1)N/N=C1\CCSC1,0.4%,-2.2%,2.8%,1.1%,-15.2%,14.9%
Cc1ccc(Cl)cc1-n1ncc2c(Nc3cccc(C)c3C)ncnc21,/,/,-9.4%,/,/,/
CC(=O)Nc1cccc(C(=O)/C=C/c2cccs2)c1,?,23.2%,13.5µM*,0.3%,6.5%,8.2%
O=C(c1ccc(F)cc1)N1CCC(c2ccccc2)C1 (configuration not stated),?,4.47µM*,?,?,?,/
CCN(C(=O)CSc1nc(C)nc2sc(C)c(C)c12)c1ccc(F)cc1,-1.4%,-3.4%,4.4%,-0.5%,1.3%,/
Cc1nc2sccn2c(=O)c1S(=O)(=O)Nc1ccc(N2CCN(S(C)(=O)=O)CC2)cc1,-0.6%,2.6%,0.4%,-22.5%,9.2µM*,-32.6%
